Casp1 inh: caspase-1 (human) inhibition, allosteric or competitive; P29466; Caspase-1 enzyme, Ac-WEHD-AFC fluorogenic rate; Potency, µM (titrated, usually from 57.5 µM), inactives show at the highest dose activity change, negative = inhibition, hits mostly inhibitors; hit rate 0.03% among 75,000; AID 900;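 also: plate controls were vehicle for no effect and no substrate for full effect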
FLuc inh: firefly luciferase inhibition. purified firefly luciferase, luminescence, 8 min. Potency, µM (series often up to 57.1 µM), for the others: top-dose activity change, negative = inhibition, actives largely listed as inhibitors. hit rate 2.2% among 72,000. AID 411; also: % is scaled to controls: 0 for no effect and ±100 for the full control effect; nearly all actives have a fitted effect of over 40% in size
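Substrate buffer containing 10 uM ATP (pH 7.2 imidazole, Mg2+, KCl, detergent, BSA) is dispensed, compound pinned in, then luciferase/luciferin detector mix added. After 8 min at ambient temperature, light output is measured.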
Casp7 inh: blocks human caspase-7 allosterically or competitively. P55210. recombinant caspase-7, Ac-DEVD-AFC fluorescence rate. Potency, µM (titrated, usually from 57.5 µM), for the others: top-dose activity change, negative = inhibition, most hits filed as inhibitors. hit rate 0.02% among 75,000. AID 889; active = well fitted inhibition curve with a large enough effect in the main read-out, with a control signal flat, not every such curve was filed as active; inconclusive = small, poorly fitted or top-dose-only effect, or a change in a side signal; also: % of control where 0% means no effect
GBA mod: alters purified human glucocerebrosidase activity | purified enzyme, resorufin glucoside fluorescence (screen aimed at inhibitors), 20 min | P04062 | Potency, µM | hit rate 1.1% among 48,000; in the data active = potency below about 15 µM; inconclusive = mostly about 16 µM to 33 µM;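 also: the screen sought inhibitors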
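Compounds titrated against 0.2 nM normal enzyme, 30 uM resorufin beta-D-glucopyranoside substrate, citrate/phosphate buffer with taurocholate and tween-20, pH 5.9. Reaction ran 20 min at room temperature; fluorescence (Ex 548/Em 600) gave AC50.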
Bst PK mod: alters activity of Bacillus stearothermophilus pyruvate kinase. purified pyruvate kinase, luminescence ATP production; ribose 5-phosphate activator present at AC10. Potency, µM. hit rate 1.2% among 51,000; in the data active = potency below about 11 µM; inconclusive = mostly about 12 µM to 25 µM;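 the screen sought inhibitors and activators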;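 also: scaled between full activation by ribose 5 phosphate and full inhibition by luteolin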
An asterisk follows results filed as active; i = inactive; u = inconclusive; x = no result given; ! = not active in a repeat; [ ] = remark or other dose. Rows were chosen to be rich in hits. Some 3.1% of all compounds tested hit in one or more screens of this group. Unless noted, calls follow the shape of the dose curve; as a rule, active = well fitted inhibition curve with a large enough effect; inconclusive = small, poorly fitted or top-dose-only effect; inactive = flat fitted curve, though single readings scatter. Potency is read from the fitted curve at half-maximal effect.

SMILES	Casp1 inh	FLuc inh	Casp7 inh	GBA mod	Bst PK mod
Cc1cc(C)cc(Nc2ncc3c(n2)CCCC3=O)c1	-2%	13µM*	-2%	>77	x
Cc1cccc(/N=C/c2c(O)[nH]c3ccccc23)n1	-2%	4µM*	-3%	x	x
FC(F)(F)c1cc(NC(=S)N2c3ccccc3-n3cccc3[C@H]2c2cccnc2)cc(C(F)(F)F)c1	u	-1%[11.4 µM]	u	x	x
CCOC(=O)c1c(C)nc(-c2ccccc2)nc1NC(C)=O	-2%	-2%	-2%	x	x
O=C(CSc1nc2ccccc2o1)Nc1nc2ccccc2s1	1%	1%	0%	>77	>57
CC(=O)[C@@H]1CC[C@@H]2[C@@H]3CC=C4C[C@H](OS(=O)(=O)O)CC[C@@]4(C)[C@H]3CC[C@]21C	1%	-3%	3%	x	x
COc1ccccc1-c1cc(C(F)(F)F)nc(S(=O)(=O)CCCC(=O)NC(C)C)n1	-3%	2%	2%	>77	>57
O=C(Nc1cccc2nsnc12)c1ccc2c(c1)OCCO2	u	20µM*	-30%	>77	x
CCc1cccc(NC(=O)Nc2cccs2)c1	-3%	16µM*	-5%	>77	x
O=C(O)C1CC(=O)N(CCC23CC4CC(CC(C4)C2)C3)C(=Nc2ccccc2)S1 (centres undefined)	-14%	x	u	x	x
Cn1c2ccccc2c2c(C(=O)NCC3CCCO3)cn(C3CCCC3)c(=O)c21 (centres undefined)	0%	13µM*	0%	>77	x
O=C(Nc1ccc(NC(=O)c2ccco2)nc1)c1ccccn1	0%	10µM*	-4%	>77	x
Nc1nc(CSc2nnnn2-c2ccccc2)nc(N2CCCc3ccccc32)n1	-1%	3%	-3%	>77	>57
O=S(=O)(Nc1ccc2c(c1)OCCO2)c1cccc2nsnc12	-6%	-14%	1%	x	8.6*
O=C(CCNS(=O)(=O)c1cccc2nsnc12)Nc1ccc2c(c1)OCCO2	0%	-2%	2%	>77	u
CNc1cc(C)nc(-n2nc(C)cc2C)n1	2%	-9%	-2%	>77	>57
S=C1N[C@H](c2ccccc2)N[C@H](c2ccccc2)S1	0%[11.5 µM]	1%[11.4 µM]	1%[11.5 µM]	x	x
COC(=O)c1ccc(OCC(=O)c2ccc(O)cc2O)cc1	0%	13µM*	0%	u	x
c1c2c(cc3sc(N4CCCCC4)nc13)OCO2	-1%	6.3µM*	-5%	>77	6.2*
O=C(Nc1ccc(NC(=O)C2CC2)nc1)c1ccccn1	-1%	20µM*	-2%	>77	i
COc1ccc(-c2nnc(SCc3nnc(-c4ccc(Cl)cc4)o3)n2-c2ccccc2)cc1	-1%	0%	-2%	x	x
C=CCn1cnc2c(c1=O)c1nc3ccccc3nc1n2/N=C/c1cccc(OC)c1	-6%	1%	-5%	i	x
COCCn1cnc2c(c1=O)c1nc3ccccc3nc1n2/N=C/c1cccc(OC)c1OC	-2%	5%	-2%	i	3.6*
CN(C)/C=N/c1cnc(C(=O)c2ccc(Cl)cc2)n1C	-6%	13µM*	-5%	x	x
Cc1cc(C(=O)CN2C(=O)c3ccccc3S2(=O)=O)c(C)n1CC1CCCO1 (centres undefined)	0%	16µM*	-1%	>77	x
SMILES	Casp1 inh	FLuc inh	Casp7 inh	GBA mod	Bst PK mod
Cc1ccc2nc(Nc3ncc4c(n3)CCCC4=O)nc(C)c2c1	0%	4%	-1%	>77	>57
CN(C)c1ccc(-c2nc3ccccc3n2C)cc1	-1%	0.63µM*	-1%	u	1.1*
COc1ccc(OC)c2sc(N3CCN(c4ccccc4)CC3)nc12	-1%	25µM*	-3%	>77	u
C/C(=N\NC(=O)c1ccncc1)c1ccc2ccccc2c1O	-4%[11.5 µM]	1%[11.4 µM]	-4%[11.5 µM]	x	x
CCn1c(SCC(=O)c2cc(C)n(CC3CCCO3)c2C)nc2ccccc21 (centres undefined)	-1%	-9%	-3%	>77	x
Cn1ccc2cc3c(cc21)CCN3C(=O)Nc1cccnc1	0%	25µM*!	2%	x	x
Cc1ccc(C(=O)/C=C/Nc2ccccn2)cc1	x	0.4µM*	x	x	0.75*
Cc1cc(NC(=O)CSc2nc3c(c(=O)n2-c2ccc(Cl)cc2)SCC3)no1	-1%	-1%	-2%	14*	>57
O=C(Cn1cnc2ccccc2c1=O)NCCC(=O)Nc1ccc2c(c1)OCCO2	0%	2%	2%	>77	>57
C[C@H]1C[C@H]2[C@H]3CCC4=CC(=O)C=C[C@@]4(C)[C@]3(F)[C@H](O)C[C@]2(C)[C@@]1(O)C(=O)COP(=O)(O)O	x	1%[11.4 µM]	-10%[11.5 µM]	x	x
CCCn1cnc2c(c1=O)c1nc3ccccc3nc1n2Cc1ccccc1OC	-4%	3%	-2%	>77	>57
CCOC(=O)c1sc(SCC(=O)Nc2ccc(N(C)C)cc2)nc1N	-1%	13µM*	1%	>77	i
CCCC12CN3CC(C)(CN(C1)C3c1ccc(OC(C)C)cc1)C2=O (centres undefined)	0%	2%	-2%	2*	>57
COc1ccc2c(c1)[C@]1(C)CCC[C@](C)(CO)[C@@H]1CC2	x	3%[11.4 µM]	x	x	x
O=C(SCc1cccc2ccccc12)c1ccc(Cl)cc1	-5%[11.5 µM]	4%[11.4 µM]	-2%[11.5 µM]	x	x
Cc1cc(C2(c3cc(C)c(O)c(C(=O)O)c3)OS(=O)(=O)c3ccccc32)cc(C(=O)O)c1O	2%[11.5 µM]	1%[11.4 µM]	-2%[11.5 µM]	x	x
Cc1nnc(NC(=O)C2CCN(c3nnnn3-c3ccccc3)CC2)s1	6%	1%	-1%	8.7*	>57
CCCCOC(=O)Nc1ccc(N2CCOCC2)cc1	1%	-16%	1%	x	x
CCCCn1c2nc3ccccc3nc2c2c(=O)n(CCC)cnc21	0%	-1%	-3%	5*	>57
COc1ccc(C(=O)N=c2nc3ccccn3s2)cc1	-3%	0.5µM*	2%	>77	0.68*
CCCCC(=O)Nc1cccc(-c2cn3ccsc3n2)c1	0%	13µM*	0%	u	i
O=C(NCCN1CCCC1)c1ccc(-n2c(=O)c(=O)[nH]c3ccccc32)cc1	-2%	x	0%	x	x
O=C(Nc1ccc(-c2nc3ccccc3o2)cc1)C1CCCO1 (centres undefined)	-2%	5µM*	2%	>77	6.3*
COC(=O)c1ccc(-c2cc(C(=O)O)c3cc4c(cc3n2)OCCO4)cc1	-4%	3.2µM*	-2%	>77	u
O=c1[nH]c(=O)n([C@H]2C[C@H](O)[C@H](CO)O2)cc1/C=C\Br	-2%	3%	2%	x	x
SMILES	Casp1 inh	FLuc inh	Casp7 inh	GBA mod	Bst PK mod
O=C(NCCN1CCCC1)c1ccc(Cc2nc3ccccc3[nH]2)cc1	-3%	x	2%	x	x
c1ccc(Nc2ncnc3c2oc2ccccc23)cc1	-3%	-10%	1%	>77	5.4*
Cc1ccc(C)c(N2CCN(C(=O)CCCn3c(=S)[nH]c4cc5c(cc4c3=O)OCO5)CC2)c1	-4%	-2%	-4%	15*	>57
O=C(NCCCCN1CCCC1)c1ccc(-n2c(=O)c(=O)[nH]c3ccccc32)cc1	-5%	x	-2%	x	x
CCc1cccc2c3c([nH]c12)[C@](CC)(CC(=O)O)OCC3	x	-3%	x	x	x
O=C(Nc1ccc(N2CCCCC2)cc1)c1ccc(F)cc1	-1%	4µM*	-3%	>77	x
Clc1ccc(-c2nnc(SCc3ccon3)o2)c(Cl)c1	-1%	7.9µM*	-2%	>77	10*

From PubChem
